# Measurements published in PubChem BioAssay AID589 (National Center for Advancing Translational Sciences (NCATS), 2007).
# Hit rate of the full screen: of about 59,000 compounds, about 6,200 (11%) were called active. Another 9% or so got no clear call; they are omitted. Cut-off read from the data, not from the text of the source: active = max dye-equivalent concentration above about 10 nM; inconclusive = mostly about 1.1 nM to 9.6 nM; inactive = weaker than that. The full list was thinned out, with actives kept by preference.
# Assay: qHTS Assay for Spectroscopic Profiling in 4-MU Spectral Region
# Conditions: compound autofluorescence, 340/450 nm, 4-MU equivalents; stronger effect = higher value
# In short: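 Intrinsic fluorescence at 340/450 nm (ex/em) was read after 15 min at room temperature in pH 8.0, 100 mM Tris. Each compound concentration expressed as 4-MU-equivalent concentration from a six-point 4-MU standard series on each plate.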
row,Structure (SMILES),max dye-equivalent concentration
1,NC[C@@H]1O[C@H](O[C@@H]2[C@H](O[C@@H]3O[C@H](CO)[C@@H](COC[C@H]4O[C@@H](CN)[C@@H](O)[C@@H](O)[C@@H]4N)[C@@H]3O)[C@@H](O)[C@@H](N)C[C@H]2N)[C@@H](N)[C@H](O)[C@@H]1O,inactive
2,Cc1ccccc1N1C(=O)C2ON(c3ccccc3)C(c3ccncc3)C2C1=O (stereo not drawn),inactive
3,Cc1c(NC(=O)c2cccnc2)c(=O)n(-c2ccccc2)n1C,inactive
4,CCOc1ccc2nc(NC(=O)CSc3nc4c(c(=O)n(C)c(=O)n4C)n3CC)sc2c1,inactive
5,CN(C)CCNC(CC(=O)Nc1ccc(Cl)c(Cl)c1)C(=O)O (stereo not drawn),inactive
6,CN1CCN(CC(=O)C23CC4CC(CC(C4)C2)C3)CC1,inactive
7,COc1cccc(-c2nc(Nc3ccncc3)c3ccccc3n2)c1,inactive
8,CCOc1ccc2[nH]c(=O)c(C(c3nnnn3CCOC)N3CCOCC3)cc2c1 (stereo not drawn),720 nM (active)
9,Cn1c(=O)n(CCc2ccccc2)c(=O)c2c1nc1n2CCCN1c1ccccc1,inactive
10,Cc1ccc(C(C(=O)NCc2ccco2)N(CC2CCCO2)C(=O)Cn2nnc3ccccc32)cc1 (stereo not drawn),inactive
11,COc1ccc(-c2cn3ccsc3n2)cc1,inactive
12,C=CCn1c(C2CC(=O)N(c3ccc(C)cc3)C2)nc2ccccc21 (stereo not drawn),inactive
13,CS(=O)(=O)c1ccc2nc(NC(=O)CN3CCCCCC3)sc2c1,inactive
14,CCOc1ccccc1-n1c(SCC(=O)N2CCCC2)nnc1-c1ccoc1C,inactive
15,CCc1c(C)nc2ncnn2c1N1CCC(C(=O)NCc2ccc3c(c2)OCO3)CC1,inactive
16,O=C(NCc1cccs1)C1CCN(S(=O)(=O)c2ccc3c(c2)OCCO3)CC1,inactive
17,Cc1cnc(CNc2nc(-c3cccnc3)nc3ccccc23)cn1,inactive
18,CSc1ccc(-c2c(C#N)c(N)nc3c2c(C)nn3-c2ccccc2)cc1,360 nM (active)
19,COc1ccc(N2C(=O)CC(N3CCC(C(N)=O)CC3)C2=O)cc1 (stereo not drawn),inactive
20,O=C(O)CN(Cc1ccco1)S(=O)(=O)c1ccc(F)cc1,inactive
21,CS(=O)(=O)N(CC(=O)NCc1ccco1)c1ccc2c(c1)OCO2,27 nM (active)
22,CCOC(=O)NCc1ccc2c(c1)OCO2,inactive

row,Structure (SMILES),max dye-equivalent concentration
1,Cc1ccc2c(c1)C(O)(CC(=O)c1cccnc1)C(=O)N2 (stereo not drawn),inactive
2,CCOC(=O)CCCNC(=O)CN1C(=O)NC(CCc2ccccc2)C1=O (stereo not drawn),inactive
3,Cc1cc(NC(=O)c2cc(-c3cccs3)on2)nn1Cc1ccc(Cl)cc1,inactive
4,N#C/C(=C1\CCCN1)c1nc(-c2ccccc2)cs1,inactive
5,CN1C(=O)c2ccc(NC(=O)c3c(F)c(F)c(F)c(F)c3F)cc2C1=O,98 nM (active)
6,CNc1nc(-c2ccccc2OC)nc2ccccc12,inactive
7,COc1ccccc1C(=O)Oc1ccc(N2C(=O)CCC2=O)cc1,inactive
8,C=CCn1c(N)c(S(=O)(=O)c2cccs2)c2nc3ccccc3nc21,3700 nM (active)
9,Cc1ccc2nc(NCCCNC(=O)c3cnccn3)c(C#N)cc2c1,160 nM (active)
10,COCCNC(=O)c1ccccc1-c1nc(-c2ccccc2Cl)no1,inactive
11,Fc1cc(F)c2nc(N3CCOCC3)sc2c1,inactive
12,Cc1ccc(Cn2c(C)nc3c(c2=O)c2nc4ccccc4nc2n3Cc2ccco2)cc1,760 nM (active)
13,Cn1c(/C(C#N)=C2/CCCCCN2)nc2ccccc21,22 nM (active)
14,CNC(=O)Nc1cc(C(C)(C)C)no1,inactive
15,CN1CCN(C(=O)c2ccc(NS(=O)(=O)c3ccccc3)cc2)CC1,inactive
16,CC(=O)NC1=NC(=O)CS1,inactive
17,CCOc1ccc(-n2c(SC(C)C(=O)OC)nc3c(c2=O)SCC3)cc1 (stereo not drawn),inactive
18,CCC(=O)c1ccc(OCC(O)CN2CC(C)OC(C)C2)cc1 (stereo not drawn),inactive
19,COc1cccc(C(=O)Nc2c3c(nn2-c2cccc(C)c2C)CS(=O)(=O)C3)c1OC,inactive
20,CSc1nsc(SC)c1NC(=O)OC1CCCCC1,inactive
21,CCC(C(=O)N1CCOCC1)n1c(C(=O)OC)cc2occc21 (stereo not drawn),inactive
22,O=C(Nc1cccc2c1CCCC2)C1CCN(C(=O)NC2CCCCC2)CC1,inactive

row,Structure (SMILES),max dye-equivalent concentration
1,Cc1ccc(C(=O)OCC(=O)NCc2ccc3c(c2)OCO3)s1,inactive
2,CCCCNc1nc2c(c(=O)[nH]c(=O)n2C)n1CCOc1ccccc1,inactive
3,O=C(CSc1nnc(-c2ccco2)o1)NCC(=O)c1ccccc1,inactive
4,O=C(OCc1cc2ccccc2[nH]c1=O)c1cccnc1,inactive
5,Cc1nc2cnc(N3CCNCC3)nc2n(CCc2ccccc2)c1=O,49 nM (active)
6,CCn1c(SCC(=O)NCc2ccco2)nnc1-c1ccc(N)cc1,inactive
7,CCOC(=O)Nc1ccc2c(c1)N(C(=O)CN1CCN3CCCC3C1)c1ccccc1CC2 (stereo not drawn),inactive
8,O=C1N=C(N2CCOCC2)CS1,inactive
9,Nc1ccc(-c2nnc(-c3ccc(-c4ccccc4)cc3)o2)cc1,170 nM (active)
10,N#Cc1cccc(NC(=O)CCC2CCCC2)c1,inactive
11,COc1ccc2oc(=O)c(C(=O)O)cc2c1,inactive
12,CCOC(=O)c1cnc(SCC(=O)NCc2ccco2)nc1N,inactive
13,Cc1ccccc1-c1nnn(CC(=O)c2ccc(S(=O)(=O)N3CCCC3)cc2)n1,inactive
14,CCCCc1cc(=O)oc2cc(C)cc(OCc3nn[nH]n3)c12,59 nM (active)
15,COc1ccc(N2C(=O)c3cccc4cccc(c34)C2=O)nn1,160 nM (active)
16,CCCCCN(C(=O)NC(=O)Nc1ccccc1OC)S(C)(=O)=O,inactive
17,COc1ccc(CCn2c(=N)c(C(=O)NCc3ccco3)cc3c(=O)n4cccc(C)c4nc32)cc1,11 nM (active)
18,O=C(Cn1nnc(-c2ccccc2)n1)NCc1ccc2c(c1)OCO2,inactive
19,COc1ccc(CN2C(=O)CN=C2Nc2ccc(C)cc2C)cc1,inactive
20,CCn1c(SCC(=O)Nc2cc(C)c(Cl)cc2OC)nnc1-c1ccco1,inactive
21,C[C@H]1O[C@@H](CC(=O)O)Cc2c1c(O)c1c(O)cc(-c3cc(=O)c4c(=O)c5c(c(=O)c=4c3=O)C[C@H](CC(=O)O)O[C@@H]5C)c(O)c1c2O,inactive
22,CC1CCCN(C(=O)Cn2c(=O)oc3ccccc32)C1 (stereo not drawn),inactive

row,Structure (SMILES),max dye-equivalent concentration
1,CCCCn1nnnc1NCc1cc(OC)c(OC)c(OC)c1,inactive
2,O=C(CN1CCOCC1)Nc1ccc(NC(=O)CN2CCOCC2)c(Cl)c1,inactive
3,CCS(=O)(=O)n1nc(-c2ccc(OC)cc2)nc1SC,inactive
4,Cc1nc2cnc(Oc3cccc(Cl)c3)nc2n(C2CC2)c1=O,inactive
5,CCN1CCc2c(C#N)c(NCc3ccccc3)nc(NCCO)c2C1,430 nM (active)
6,Cc1cc(C)nc(N2C(=O)CC(Cc3ccccc3)C2=O)n1 (stereo not drawn),inactive
7,COc1ccccc1C(=O)N1CCNC(=O)C1CC(=O)Nc1ccc(Cl)cc1 (stereo not drawn),inactive
8,CN(C)CCCNc1c2c(c(C#N)c3nc4ccccc4n13)CCC2,98 nM (active)
9,O=C(COC(=O)C12CC3CC(CC(C3)C1)C2)NCc1ccco1,23 nM (active)
10,Cc1cc(C(=O)Nc2c(C)n(C)n(-c3ccccc3)c2=O)cs1,inactive
11,Cc1ccccc1NC(=O)CNc1ccccc1N1CCCCC1,inactive
12,CC(=NCc1ccco1)C1=C(O)c2ccccc2C1=O,inactive
13,COc1ccc(OC)c(NC(=O)Cn2c(=O)oc3ccccc32)c1,inactive
14,O=C(O)c1ccc(NC(=O)C2CCCCC2)cc1,inactive
15,c1cncc(-c2nc(N3CCNCC3)c3ccccc3n2)c1,inactive
16,COc1ccc(CSc2nc(N3CCOCC3)c3c(c2C#N)CC(C)(C)OC3)cc1,30 nM (active)
17,COc1ccc(Oc2ncc3nc(-c4ccc(F)cc4)c(=O)n(C)c3n2)cc1,inactive
18,Cn1c(CC(=O)Nc2ccccc2)nnc1SCC(=O)c1ccccc1,inactive
19,CSc1cccc(NC(=O)CSc2ccccc2)c1,inactive
20,COCCn1nnnc1C(c1cc2ccc(OC)cc2[nH]c1=O)N1CCc2ccccc2C1 (stereo not drawn),17 nM (active)
21,Cc1cccc(NC(=O)CSc2nnc(CCCCCNC(=O)OC(C)(C)C)o2)c1C,inactive
22,COc1cccc(N(CC(=O)Nc2cccc(N(C)S(C)(=O)=O)c2)S(C)(=O)=O)c1,inactive

row,Structure (SMILES),max dye-equivalent concentration
1,O=C(CSc1nnc(-c2ccc(NS(=O)(=O)c3ccccc3)cc2)o1)NCC1CCCO1 (stereo not drawn),inactive
2,Cc1ccc(C(=O)Nc2nnc(-c3cccs3)s2)cc1C,73 nM (active)
3,CCOC(=O)c1ccc(CS(=O)c2ccc(Cl)cc2)o1 (stereo not drawn),inactive
4,O=C(COc1ccc2c3c(c(=O)oc2c1)CCC3)NC1CCCCC1,64 nM (active)
5,COc1ccc(C2C(C(=O)Nc3ccccc3OC)=C(C)Nc3nnnn32)c(OC)c1 (stereo not drawn),inactive
6,CCOc1ccccc1-n1c(SCC(=O)NCc2ccco2)nnc1-c1ccncc1,inactive
7,COc1ccc(-c2nc3n(c2Br)CCC3)cc1,inactive
8,CCC(=O)Nc1ccc(C(=O)CSc2nnc(CNc3ccc(Cl)cc3)o2)cc1OC,inactive
9,C=CCSC1=C(C#N)C(c2cc(Br)c(O)c(OC)c2)CC(=O)N1 (stereo not drawn),inactive
10,Cc1nnc2sc(-c3ccco3)nn12,inactive
11,Oc1c(C(c2ccccn2)N2CCOCC2)ccc2cccnc12 (stereo not drawn),inactive
12,CC(C)OCCCNc1nc2c(c(=O)n(Cc3ccccc3F)c(=O)n2C)n1C,inactive
13,Cc1onc(-c2ccccc2)c1C(=O)N1CCOCC1,inactive
14,c1ccc(-c2[nH]ncc2-c2nc3ccccc3[nH]2)cc1,inactive
15,CCCn1c(O)c(CN2CCCC(C)C2)c(C)c(C#N)c1=O (stereo not drawn),13 nM (active)
16,C=CCn1c(COc2ccccc2C)nnc1SCC(=O)O,inactive
17,CCOC(=O)c1ccc(NC(=O)CSc2ncccn2)cc1,inactive
18,CCC[C@H]1C(=O)N2C(N(C)C)=Nc3ccc(C)cc3N2C1=O,inactive
19,O=C(NC1CCCCC1)N1CCc2[nH]c3ccccc3c2C1,inactive
20,O=C(CSc1nnc(-c2ccccc2)o1)N1CCOCC1,inactive
